According to PubChem BioAssay AID1159580 (chemical genetic matrix, 2015):
Where “and” joins values, the source holds several entries; their conditions need not be identical. Equal values may be shown once. About 2,000 (36%) of roughly 5,500 compounds were called active. Roughly 18% stayed inconclusive and do not appear here. Cut-off read from the data, not from the text of the source: active = normalized growth mostly below about 0.91 (no sharp cut-off); inconclusive = no clear call, values can overlap the other calls; inactive = mostly above about 0.92. The list shows a part of the results.

Assay: chemical genetic growth profiling, strain panel (AID 1159580);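 note: tested at 20 µM; growth read once vehicle control cultures reached saturation at 30 °C; 1 = growth at the plate median or of vehicle wells; lower values mean less growth of the strain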
Settings: S. cerevisiae deletion strains, growth OD

Measured: normalized growth

CN1C[C@H](C(=O)N[C@]2(C)O[C@@]3(O)[C@@H]4CCCN4C(=O)[C@H](Cc4ccccc4)N3C2=O)C[C@@H]2c3cccc4[nH]cc(c34)C[C@H]21
inactive: locus YAL013W, strain DEP1, hits give low values 0.96 | locus YAL021C, strain ccr4, hits give low values 0.95 | locus YAL026C, strain drs2, hits give low values 1.01 | locus YAL030W, strain snc1, hits give low values 0.984 | locus YBL061C, strain skt5, hits give low values 0.996 | locus YBR009C, strain hhf1, hits give low values 1.07 | locus YBR021W, strain FUR4, hits give low values 0.929 | locus YBR023C, strain chs3, hits give low values 1 | locus YBR171W, strain sec66, hits give low values 0.973 | locus YBR229C, strain ROT2, hits give low values 0.983 | locus YBR231C, strain swc5, hits give low values 0.987 | locus YBR279W, strain paf1, hits give low values 0.997 | locus YCL011C, strain gbp2, hits give low values 0.966 | locus YCL016C, strain dcc1, hits give low values 0.998 | locus YCL029C, strain bik1, hits give low values 0.973 | locus YCL061C, strain MRC1, hits give low values 0.998 | locus YCL069W, strain vba3, hits give low values 0.992 | locus YCR088W, strain abp1, hits give low values 0.994 | locus YDL005C, strain med2, hits give low values 0.997 | locus YDL035C, strain GPR1, hits give low values 1.01 | locus YDL040C, strain nat1, hits give low values 1 | locus YDL074C, strain BRE1, hits give low values 0.896 | locus YDL101C, strain DUN1, hits give low values 0.957 | locus YDL134C, strain PPH21, hits give low values 0.992 | locus YDL185W, strain tfp1, hits give low values 0.998 | locus YDL192W, strain arf1, hits give low values 0.988 | locus YDR001C, strain nth1, hits give low values 0.981 | locus YDR069C, strain doa4, hits give low values 0.987 | locus YDR101C, strain arx1, hits give low values 0.996 | locus YDR137W, strain rgp1, hits give low values 1.02 | locus YDR150W, strain NUM1, hits give low values 1 | locus YDR159W, strain sac3, hits give low values 1 | locus YDR162C, strain NBP2, hits give low values 0.987 | locus YDR195W, strain ref2 0.99 | locus YDR297W, strain sur2, hits give low values 0.981 | locus YDR318W, strain mcm21, hits give low values 0.97 | locus YDR334W, strain swr1, hits give low values 0.944 | locus YDR335W, strain msn5, hits give low values 0.992 | locus YDR388W, hits give low values 0.981 | locus YDR392W, strain spt3, hits give low values 0.871 | locus YDR502C, strain sam2, hits give low values 0.968 | locus YEL003W, strain gim4, hits give low values 0.99 | locus YEL037C, strain rad23, hits give low values 0.987 | locus YEL061C, strain CIN8 (second series), hits give low values 0.994 | locus YEL061C, strain CIN8, hits give low values 0.996 | locus YER015W, strain faa2, hits give low values 0.971 | locus YER016W, strain bim1, hits give low values 0.988 | locus YER110C, hits give low values 0.977 | locus YER111C, strain swi4, hits give low values 1.01 | locus YER155C, strain BEM2 (second series), hits give low values 0.964 | locus YER155C, strain BEM2, hits give low values 0.979 | locus YER167W, strain BCK2, hits give low values 0.981 | locus YFR010W, strain ubp6, hits give low values 0.997 | locus YGL078C, strain dbp3, hits give low values 0.982 | locus YGL086W, strain mad1, hits give low values 0.985 | locus YGL167C, strain pmr1, hits give low values 1 | locus YGL173C, strain kem1, hits give low values 0.993 | locus YGL227W, strain vid30, hits give low values 0.996 | locus YGL240W, strain doc1, hits give low values 0.938 | locus YGL248W, strain PDE1, hits give low values 0.945 | locus YGL253W, strain hxk2, hits give low values 0.98 | locus YGR078C, strain PAC10, hits give low values 0.947 | locus YGR135W, strain pre9, hits give low values 0.912 | locus YHR013C, strain ard1, hits give low values 0.971 | locus YHR027C, strain rpn1, hits give low values 0.967 | locus YHR030C, strain SLT2, hits give low values 0.994 and 1.01 | locus YHR079C, strain IRE1 (second series), hits give low values 0.977 | locus YHR079C, strain IRE1, hits give low values 1.01 | locus YHR094C, strain hxt1, hits give low values 0.98 | locus YHR129C, strain ARP1, hits give low values 0.983 | locus YHR142W, strain chs7, hits give low values 1 | locus YHR200W, strain rpn10, hits give low values 0.981 | locus YIL066C, strain RNR3, hits give low values 0.984 | locus YIL073C, strain SPO22, hits give low values 0.98 | locus YIL125W, strain kgd1, hits give low values 0.987 | locus YIR030C, strain dcg1, hits give low values 0.975 | locus YJL092W, strain hpr5, hits give low values 0.985 | locus YJL095W, strain BCK1 (second series), hits give low values 0.98 | locus YJL095W, strain BCK1, hits give low values 0.926 and 1.03 | locus YJL115W, strain asf1, hits give low values 0.983 | locus YJL129C, strain trk1, hits give low values 0.973 | locus YJL134W, strain LCB3, hits give low values 0.984 | locus YJL154C, strain vps35, hits give low values 0.982 | locus YJL164C, strain tpk1, hits give low values 1.02 | locus YJL166W, strain qcr8, hits give low values 0.94 | locus YJL168C, strain set2, hits give low values 0.98 | locus YJL187C, strain SWE1 (second series), hits give low values 0.941 | locus YJL187C, strain SWE1, hits give low values 0.986 | locus YJR043C, strain POL32, hits give low values 0.991 | locus YJR066W, strain TOR1, hits give low values 0.94
active: locus YGR252W, strain gcn5, hits give low values 0.741
